Measurements: the supplement of paper PMC11732987, “Enantioselective OTUD7B fragment discovery through chemoproteomics screening and high-throughput optimisation” (Communications Chemistry, 2025)

How the values were obtained:
Assay in all cases: log2 ratio of Biotin-Ahx-Ub-VS probe labelling (fragment/DMSO); higher = less target engagement (more negative = stronger competition), active = hit call of the paper (q ≤ 0.05, log2 ratio ≤ -1)
Settings in all cases: compound concentration: 200 uM; treatment time: 3 h
OTUD6B = target: T1, OTUD6B (UniProt Q8N6M0)
T1 sequence (whole entry): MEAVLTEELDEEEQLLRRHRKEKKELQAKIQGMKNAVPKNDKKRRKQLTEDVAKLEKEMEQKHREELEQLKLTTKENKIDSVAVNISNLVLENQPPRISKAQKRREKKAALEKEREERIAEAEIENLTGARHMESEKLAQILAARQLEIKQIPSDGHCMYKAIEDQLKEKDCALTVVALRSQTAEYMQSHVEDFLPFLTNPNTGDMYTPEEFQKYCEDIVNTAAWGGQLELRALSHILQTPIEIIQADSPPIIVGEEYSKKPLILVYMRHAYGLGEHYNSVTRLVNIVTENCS
Procedure, shortened: (§1)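 HEK293T lysate in Tris/CHAPS/IGEPAL buffer with protease inhibitors (495 µg per sample) was given fragment at 200 µM or vehicle for 3 h, in triplicate. It then received Biotin-Ahx-Ub-VS at 0.5 µM final for 1 h. Labelled DUBs were NeutrAvidin-enriched, digested with LysC and trypsin, and run by diaPASEF LC-MS/MS. Values are average log2 fragment/vehicle ratios by unpaired t-test on global-median-normalised Spectronaut quantities of proteins with ≥2 unique peptides.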

OTUD7B = target: T2, OTUD7B (UniProt Q6GQQ9)
T2 sequence (whole entry): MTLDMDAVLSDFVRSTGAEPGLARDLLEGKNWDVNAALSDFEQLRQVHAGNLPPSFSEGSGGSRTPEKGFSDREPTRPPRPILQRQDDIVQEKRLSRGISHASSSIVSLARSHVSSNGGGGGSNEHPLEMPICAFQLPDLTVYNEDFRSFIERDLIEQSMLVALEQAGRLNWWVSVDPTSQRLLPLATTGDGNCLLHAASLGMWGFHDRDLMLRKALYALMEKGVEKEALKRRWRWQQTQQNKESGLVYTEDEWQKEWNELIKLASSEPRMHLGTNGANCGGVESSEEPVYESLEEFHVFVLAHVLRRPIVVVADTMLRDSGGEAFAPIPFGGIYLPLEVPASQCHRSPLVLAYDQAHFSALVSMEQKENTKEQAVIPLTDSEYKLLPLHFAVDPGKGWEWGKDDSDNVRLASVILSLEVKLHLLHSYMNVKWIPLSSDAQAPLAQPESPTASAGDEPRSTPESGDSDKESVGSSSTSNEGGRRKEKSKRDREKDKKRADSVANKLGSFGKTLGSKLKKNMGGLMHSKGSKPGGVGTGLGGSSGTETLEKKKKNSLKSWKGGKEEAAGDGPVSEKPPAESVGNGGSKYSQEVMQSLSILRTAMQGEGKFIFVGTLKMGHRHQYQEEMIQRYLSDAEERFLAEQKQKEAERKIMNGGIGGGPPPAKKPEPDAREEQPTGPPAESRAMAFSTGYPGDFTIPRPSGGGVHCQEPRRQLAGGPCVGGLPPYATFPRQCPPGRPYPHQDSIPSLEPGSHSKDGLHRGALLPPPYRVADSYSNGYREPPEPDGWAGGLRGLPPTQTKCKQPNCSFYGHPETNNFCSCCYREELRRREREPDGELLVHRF
Procedure, shortened: as §1

PRPF8 = PRPF8 (UniProt Q6P2Q9)
Procedure, shortened: as §1

PSMD7 = target: T3, PSMD7 (UniProt P51665)
T3 sequence (whole entry): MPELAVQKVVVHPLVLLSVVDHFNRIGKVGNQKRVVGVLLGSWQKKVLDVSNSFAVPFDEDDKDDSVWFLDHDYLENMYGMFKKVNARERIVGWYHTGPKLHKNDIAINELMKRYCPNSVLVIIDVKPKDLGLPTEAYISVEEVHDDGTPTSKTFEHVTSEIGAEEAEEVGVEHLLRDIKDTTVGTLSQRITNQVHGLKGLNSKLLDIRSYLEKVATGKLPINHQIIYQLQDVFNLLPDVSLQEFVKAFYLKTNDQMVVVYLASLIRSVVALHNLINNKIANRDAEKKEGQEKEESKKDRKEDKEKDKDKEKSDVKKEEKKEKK
Procedure, shortened: as §1

UCHL1 = UCHL1 (UniProt P09936)
Sequence of UCHL1 (P09936 whole entry, looked up): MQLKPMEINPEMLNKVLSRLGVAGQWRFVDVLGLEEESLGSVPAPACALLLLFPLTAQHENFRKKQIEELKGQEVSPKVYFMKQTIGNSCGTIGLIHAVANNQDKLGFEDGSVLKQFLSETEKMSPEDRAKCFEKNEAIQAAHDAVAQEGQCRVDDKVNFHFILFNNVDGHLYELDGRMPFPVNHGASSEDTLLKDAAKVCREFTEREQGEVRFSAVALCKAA
Procedure, shortened: as §1

UCHL3 = target: T4, UCHL3 (UniProt P15374)
T4 sequence (whole entry): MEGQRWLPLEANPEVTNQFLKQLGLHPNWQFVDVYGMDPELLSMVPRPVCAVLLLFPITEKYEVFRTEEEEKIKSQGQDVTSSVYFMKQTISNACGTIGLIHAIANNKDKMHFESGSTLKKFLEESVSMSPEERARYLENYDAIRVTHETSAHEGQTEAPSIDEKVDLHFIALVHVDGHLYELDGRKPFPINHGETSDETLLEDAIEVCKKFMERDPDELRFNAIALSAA
Procedure, shortened: as §1

UCHL5 = target: T5, UCHL5 (UniProt Q9Y5K5)
T5 sequence (whole entry): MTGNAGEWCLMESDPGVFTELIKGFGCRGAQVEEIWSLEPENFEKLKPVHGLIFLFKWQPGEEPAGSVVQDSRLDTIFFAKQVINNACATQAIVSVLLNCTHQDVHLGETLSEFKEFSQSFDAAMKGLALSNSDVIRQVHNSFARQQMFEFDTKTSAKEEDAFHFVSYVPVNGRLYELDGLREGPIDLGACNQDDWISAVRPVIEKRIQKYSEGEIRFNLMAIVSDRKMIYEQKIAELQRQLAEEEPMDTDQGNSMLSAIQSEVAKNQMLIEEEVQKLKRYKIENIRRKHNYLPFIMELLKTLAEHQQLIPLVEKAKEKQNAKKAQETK
Procedure, shortened: as §1

USP10 = USP10 (UniProt Q14694)
Sequence of USP10 (Q14694 whole entry): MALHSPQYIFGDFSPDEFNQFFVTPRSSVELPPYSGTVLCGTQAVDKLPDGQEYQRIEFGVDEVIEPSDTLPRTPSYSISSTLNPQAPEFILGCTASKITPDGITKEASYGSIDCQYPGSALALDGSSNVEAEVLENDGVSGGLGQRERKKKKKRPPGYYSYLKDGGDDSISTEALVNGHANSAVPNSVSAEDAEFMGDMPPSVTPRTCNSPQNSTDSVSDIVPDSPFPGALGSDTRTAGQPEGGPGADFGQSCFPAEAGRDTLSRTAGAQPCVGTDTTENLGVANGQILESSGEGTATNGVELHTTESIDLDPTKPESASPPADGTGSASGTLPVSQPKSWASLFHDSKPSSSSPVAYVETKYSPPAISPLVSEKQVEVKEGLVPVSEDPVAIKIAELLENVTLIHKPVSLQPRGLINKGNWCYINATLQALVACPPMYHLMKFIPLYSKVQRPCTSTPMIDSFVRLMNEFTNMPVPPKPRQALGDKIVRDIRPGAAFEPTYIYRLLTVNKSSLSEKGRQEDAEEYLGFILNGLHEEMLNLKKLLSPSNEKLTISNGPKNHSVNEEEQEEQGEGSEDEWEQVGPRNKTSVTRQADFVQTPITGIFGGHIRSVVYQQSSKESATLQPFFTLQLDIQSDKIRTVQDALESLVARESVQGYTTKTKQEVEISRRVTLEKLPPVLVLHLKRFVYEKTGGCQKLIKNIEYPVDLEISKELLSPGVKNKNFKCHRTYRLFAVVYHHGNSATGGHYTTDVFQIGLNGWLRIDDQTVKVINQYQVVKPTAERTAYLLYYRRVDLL
Procedure, shortened: as §1

USP15 = target: T6, USP15 (UniProt Q9Y4E8)
T6 sequence (whole entry): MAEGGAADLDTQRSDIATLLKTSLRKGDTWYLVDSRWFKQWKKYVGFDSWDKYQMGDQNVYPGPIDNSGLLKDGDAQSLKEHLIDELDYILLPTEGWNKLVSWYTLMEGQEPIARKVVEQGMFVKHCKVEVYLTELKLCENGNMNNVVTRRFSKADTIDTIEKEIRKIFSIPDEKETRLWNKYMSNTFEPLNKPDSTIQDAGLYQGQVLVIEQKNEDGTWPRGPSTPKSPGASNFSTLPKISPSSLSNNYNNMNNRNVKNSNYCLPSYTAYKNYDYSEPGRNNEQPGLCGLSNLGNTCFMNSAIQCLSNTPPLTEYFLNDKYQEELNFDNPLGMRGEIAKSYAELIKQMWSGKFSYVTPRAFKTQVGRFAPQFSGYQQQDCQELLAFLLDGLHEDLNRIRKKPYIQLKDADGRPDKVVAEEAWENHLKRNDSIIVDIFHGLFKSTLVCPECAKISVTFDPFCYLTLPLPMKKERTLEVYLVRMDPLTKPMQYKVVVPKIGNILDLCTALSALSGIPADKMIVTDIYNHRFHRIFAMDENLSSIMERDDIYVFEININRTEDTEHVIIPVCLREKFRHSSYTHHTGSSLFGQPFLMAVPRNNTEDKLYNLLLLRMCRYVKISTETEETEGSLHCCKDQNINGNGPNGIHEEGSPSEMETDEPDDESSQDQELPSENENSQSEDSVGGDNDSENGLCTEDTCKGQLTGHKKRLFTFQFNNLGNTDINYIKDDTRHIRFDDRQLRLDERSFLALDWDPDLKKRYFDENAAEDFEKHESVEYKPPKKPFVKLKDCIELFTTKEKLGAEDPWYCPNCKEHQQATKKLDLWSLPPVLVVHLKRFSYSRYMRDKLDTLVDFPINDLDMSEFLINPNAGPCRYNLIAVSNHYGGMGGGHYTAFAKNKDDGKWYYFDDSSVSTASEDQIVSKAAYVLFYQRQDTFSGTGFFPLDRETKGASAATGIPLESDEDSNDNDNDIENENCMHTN
Procedure, shortened: as §1

USP16 = USP16 (UniProt Q9Y5T5)
Sequence of USP16 (Q9Y5T5 whole entry, looked up): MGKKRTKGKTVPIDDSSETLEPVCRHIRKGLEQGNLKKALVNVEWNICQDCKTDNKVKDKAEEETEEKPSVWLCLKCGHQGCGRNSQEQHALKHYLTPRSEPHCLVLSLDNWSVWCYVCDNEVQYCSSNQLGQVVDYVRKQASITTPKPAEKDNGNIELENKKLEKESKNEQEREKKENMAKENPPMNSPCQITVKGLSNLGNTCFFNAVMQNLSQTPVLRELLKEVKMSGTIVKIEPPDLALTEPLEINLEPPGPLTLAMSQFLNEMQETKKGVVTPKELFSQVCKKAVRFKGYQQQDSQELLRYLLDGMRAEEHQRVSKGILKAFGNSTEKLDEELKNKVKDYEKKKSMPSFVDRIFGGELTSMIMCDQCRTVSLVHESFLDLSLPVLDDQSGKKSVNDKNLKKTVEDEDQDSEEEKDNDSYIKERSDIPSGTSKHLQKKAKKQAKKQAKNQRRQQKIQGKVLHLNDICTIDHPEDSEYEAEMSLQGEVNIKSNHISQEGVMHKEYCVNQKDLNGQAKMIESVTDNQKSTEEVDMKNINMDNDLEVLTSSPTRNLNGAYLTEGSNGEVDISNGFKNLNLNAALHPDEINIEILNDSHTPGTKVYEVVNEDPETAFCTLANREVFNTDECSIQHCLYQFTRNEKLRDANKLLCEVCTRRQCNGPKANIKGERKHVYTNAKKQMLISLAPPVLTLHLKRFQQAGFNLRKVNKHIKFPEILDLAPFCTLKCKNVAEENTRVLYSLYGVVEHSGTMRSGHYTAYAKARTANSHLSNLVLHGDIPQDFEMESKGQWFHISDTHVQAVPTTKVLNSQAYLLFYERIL
Procedure, shortened: as §1

Measured: log2 ratio of Biotin-Ahx-Ub-VS probe labelling

O=C(CCl)NCc1ccc(Cl)cc1
inactive: OTUD6B -0.0688 | OTUD7B -0.726 | PRPF8 0.0877 | PSMD7 0.0253 | UCHL3 0.379 | UCHL5 -0.00645 | USP10 -0.179 | USP15 0.049 | USP16 -0.354
active: UCHL1 -1.24
